Experimental findings from PubChem BioAssay are described below.

Each structure is given as a SMILES string. Values without a mark were called inactive. For some of these results: Measured potencies and affinities stand elsewhere. Activity calls are given as the source filed them. Unless noted, no rule for the calls is given here.

Test [1] is described as follows: antimalarial activity against Dd2 strain (AID 2302;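 active = growth inhibition above 50% at the single 2 µM test dose, taken to imply half-maximal potency below 2 µM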;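 also: 0% = DMSO untreated growth and 100% = chloroquine plus artemisinin killed control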). Particulars: P. falciparum Dd2 in RBCs, LDH growth readout, 72 h; at 2 µM; stronger effect = higher value.
Test [2] in a line: human hepatoma cell viability loss – ATP luminescence, cytotoxicity control for P. falciparum antimalarial project, primary screen (AID 2303;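 active = inhibition above 50%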;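 also: 0% = DMSO wells and 100% = digitonin-killed cells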). To be noted: HepG2 viability, 24-48 h, at 10 µM, stronger effect = higher value.
In test [3] the target is L-lactate dehydrogenase (Plasmodium falciparum (isolate CDC / Honduras)) (UniProt Q27743). Kind of test: PfLDH activity inhibition – cell lysate, 3D7 strain, counter-screen for P. falciparum growth inhibition project (AID 2304).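 Also: 0% = vehicle and 100% = reference inhibitor.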 To be noted: P. falciparum 3D7 crude extract, LDH APAD/NBT absorbance; at 2 µM; stronger effect = higher value. In general terms: The purpose of a counterscreen is to sort out artefacts and off-target activity.
Chain of L-lactate dehydrogenase (Plasmodium falciparum (isolate CDC / Honduras)) (Q27743 whole entry, looked up): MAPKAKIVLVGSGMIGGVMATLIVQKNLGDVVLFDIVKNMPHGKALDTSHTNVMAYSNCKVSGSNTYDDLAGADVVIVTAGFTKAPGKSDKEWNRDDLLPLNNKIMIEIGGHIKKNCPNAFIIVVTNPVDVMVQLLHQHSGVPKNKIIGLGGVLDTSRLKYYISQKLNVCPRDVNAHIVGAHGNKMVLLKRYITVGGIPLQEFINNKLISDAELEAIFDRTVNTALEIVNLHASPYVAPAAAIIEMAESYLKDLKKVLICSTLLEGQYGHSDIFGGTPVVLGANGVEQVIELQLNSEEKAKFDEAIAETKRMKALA

Test [4] is described as follows: inhibition of 3D7 malaria parasite growth – strain 3D7 (AID 2306).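 Also: 0% = DMSO wells and 100% = chloroquine plus artemisinin control wells.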 Particulars: P. falciparum 3D7 erythrocytic growth, LDH absorbance, 72 h; at 2 µM; stronger effect = higher value.
Test [5] concerns the target Calcium-dependent protein kinase 1 (Plasmodium falciparum (isolate 3D7)) (UniProt P62344). Kind of test: PfCDPK1 kinase inhibitors, biochemical, TCAMS library (AID 1159585; cut-off not given, nearly all actives have IC50 up to about 0.98 µM;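 also: inhibitors leave more ATP so luminescence rises with inhibition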). Particulars: recombinant PfCDPK1, Kinase-Glo ATP depletion luminescence. For orientation: Kinase-Glo reads ATP consumption through a luciferase reaction.
The target in test [6] is Plasmodium falciparum protein kinase 6 (PK6, PF3D7_1337100) (UniProt Q8IDW1). Kind of test: PfPK6 kinase inhibitors, biochemical, TCAMS library (AID 1159586). Particulars: recombinant PfPK6, Kinase-Glo ATP depletion luminescence.
Chain of Plasmodium falciparum protein kinase 6 (PK6, PF3D7_1337100) (Q8IDW1 1-305): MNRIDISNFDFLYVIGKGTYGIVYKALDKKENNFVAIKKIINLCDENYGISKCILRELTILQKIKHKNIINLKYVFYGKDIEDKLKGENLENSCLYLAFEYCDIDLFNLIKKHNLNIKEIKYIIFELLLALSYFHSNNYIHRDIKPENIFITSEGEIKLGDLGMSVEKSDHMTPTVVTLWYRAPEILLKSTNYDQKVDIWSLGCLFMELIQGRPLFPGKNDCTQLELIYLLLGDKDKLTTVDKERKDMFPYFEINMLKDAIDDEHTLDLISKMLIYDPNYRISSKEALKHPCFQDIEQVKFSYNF
Test [7] addresses Protein kinase 7 (PK7), Plasmodium falciparum 3D7 (PF3D7_0213400) (UniProt Q7YTF7). Kind of test: inhibition of Plasmodium PK7 catalytic activity – biochemical, TCAMS antimalarial set, Kinase-Glo luminescence (AID 1159587). Particulars: recombinant PfPK7, Kinase-Glo ATP depletion luminescence.
Test [8] has as its target Calcium-dependent protein kinase 4 (Plasmodium falciparum (isolate 3D7)) (UniProt Q8IBS5). Kind of test: PfCDPK4 kinase inhibitors, biochemical, TCAMS library (AID 1159588; cut-off not given, nearly all actives have IC50 up to about 0.91 µM). Particulars: recombinant PfCDPK4, Kinase-Glo ATP depletion luminescence.

Chain of Calcium-dependent protein kinase 1 (Plasmodium falciparum (isolate 3D7)) (P62344 whole entry, looked up): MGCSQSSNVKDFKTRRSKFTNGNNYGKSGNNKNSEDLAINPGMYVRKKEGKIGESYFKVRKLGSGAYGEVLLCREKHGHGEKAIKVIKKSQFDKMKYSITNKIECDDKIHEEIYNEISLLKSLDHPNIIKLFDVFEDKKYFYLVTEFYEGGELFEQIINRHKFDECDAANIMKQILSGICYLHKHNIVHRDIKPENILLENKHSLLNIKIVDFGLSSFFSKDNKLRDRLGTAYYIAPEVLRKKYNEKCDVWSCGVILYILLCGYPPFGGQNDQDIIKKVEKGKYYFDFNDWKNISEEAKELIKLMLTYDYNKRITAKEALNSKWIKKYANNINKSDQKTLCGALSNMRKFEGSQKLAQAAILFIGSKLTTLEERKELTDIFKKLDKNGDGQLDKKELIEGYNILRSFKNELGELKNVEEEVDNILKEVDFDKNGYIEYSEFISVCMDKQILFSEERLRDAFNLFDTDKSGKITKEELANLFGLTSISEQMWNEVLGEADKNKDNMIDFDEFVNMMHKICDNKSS
Chain of Calcium-dependent protein kinase 4 (Plasmodium falciparum (isolate 3D7)) (Q8IBS5 whole entry, looked up): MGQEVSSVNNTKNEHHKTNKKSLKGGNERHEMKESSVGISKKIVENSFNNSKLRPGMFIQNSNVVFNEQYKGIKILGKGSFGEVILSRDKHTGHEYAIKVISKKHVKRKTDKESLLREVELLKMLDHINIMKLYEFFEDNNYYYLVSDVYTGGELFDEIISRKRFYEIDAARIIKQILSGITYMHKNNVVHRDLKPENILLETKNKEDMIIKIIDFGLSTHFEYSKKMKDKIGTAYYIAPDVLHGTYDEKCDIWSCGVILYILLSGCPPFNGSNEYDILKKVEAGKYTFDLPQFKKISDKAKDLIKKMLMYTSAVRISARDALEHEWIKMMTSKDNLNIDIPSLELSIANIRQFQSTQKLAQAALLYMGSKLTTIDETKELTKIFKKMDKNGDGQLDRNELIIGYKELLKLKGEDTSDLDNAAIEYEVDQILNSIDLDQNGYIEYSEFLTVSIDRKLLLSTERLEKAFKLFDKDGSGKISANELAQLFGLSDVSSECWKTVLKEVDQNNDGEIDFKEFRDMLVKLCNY
Chain of Protein kinase 7 (PK7), Plasmodium falciparum 3D7 (PF3D7_0213400) (Q7YTF7 1-343): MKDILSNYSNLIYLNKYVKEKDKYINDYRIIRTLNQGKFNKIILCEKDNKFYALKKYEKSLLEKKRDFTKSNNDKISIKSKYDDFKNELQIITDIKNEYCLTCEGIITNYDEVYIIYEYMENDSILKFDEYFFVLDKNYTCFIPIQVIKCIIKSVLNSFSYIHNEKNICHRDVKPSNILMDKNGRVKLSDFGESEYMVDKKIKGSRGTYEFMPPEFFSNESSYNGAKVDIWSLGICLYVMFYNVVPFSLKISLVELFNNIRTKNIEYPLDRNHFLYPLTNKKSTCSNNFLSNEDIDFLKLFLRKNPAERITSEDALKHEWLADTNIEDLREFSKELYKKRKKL

For orientation: inhibition means the drop in the measured response relative to a control, in per cent. Take `Cc1cc(N)c2cc(NC(=O)/C=C/c3ccccc3Cl)ccc2n1`: the figures for the growth inhibition in test [1] and in test [4] were 98% (active) and 100% (active), respectively. The inhibition in test [2] was 81% (active); in test [3] it was -2%. Besides, the result in test [5], in test [6], in test [7] and in test [8] was inactive.
With `CC(=O)c1ccccc1C(=O)N1CCOc2ccc(C(O)C(c3ccccc3)c3ccccc3)cc2C1` (stereo not given), the growth inhibition in test [1] is 98% (active); in test [4], 96% (active). Moreover, the inhibition in test [2] is 10%; in test [3], 3%. The outcome in test [5], in test [6], in test [7] and in test [8] was inactive.
On to `CC(Cc1ccc(C(=O)N2CCN(C(=O)c3ccc(CC(C)NCCc4cccc(Cl)c4)cc3)CC2)cc1)NCCc1cccc(Cl)c1` (stereo not given), for which the growth inhibition in test [1] was 85% (active); in test [4] it was 101% (active). Besides, the inhibition is 99% (active) in test [2] and -4% in test [3]. Also, the result in test [5], in test [6], in test [7] and in test [8] was inactive.
As for `O=C(NCC1CCN(Cc2cccc(F)c2)C1)c1cc(-c2cccc(C(F)(F)F)c2)cs1` (stereo not given), the growth inhibition is 10% in test [1] and 96% (active) in test [4]. Besides, the inhibition in test [2] was 31%; in test [3], -2%. Moreover, the result in test [5], in test [6], in test [7] and in test [8] was inactive.
On to `CCCc1cc(C(=O)N[C@@H](Cc2ccccc2)[C@H](O)CNC(C)C)c(F)c(N2CCCC2=O)c1`, for which the growth inhibition is 22% in test [1] and 90% (active) in test [4]. Further, the inhibition was -2% in test [2] and 0% in test [3]. For the same compound, the result in test [5], in test [6], in test [7] and in test [8] was inactive.
With `CCN(CC)CCN(Cc1ccc(-c2ccc(C(F)(F)F)cc2)cc1)C(=O)Cn1c(/C=C/c2ccco2)nc(=O)c2ccccc21`, the growth inhibition in test [1] was 86% (active); in test [4] it was 94% (active). For the same compound, the inhibition in test [2] was 28%; in test [3], -2%. The result in test [5], in test [6], in test [7] and in test [8] was inactive.
With `CC[C@H](NC(=O)c1ccc(NC(=O)OC(C)(C)C)cc1)C(=O)N[C@@H](CO)C(=O)NCCCCc1ccccc1`, the growth inhibition in test [1] was 94% (active); in test [4], 98% (active). The inhibition was -6% in test [2] and 1% in test [3]. Further, the outcome in test [5], in test [6], in test [7] and in test [8] was inactive.
As for `COc1cc(Cc2cnc(N)nc2N)cc(OCCCN2C(=O)c3ccccc3C2=O)c1OC`, the values for the growth inhibition in test [1] and in test [4] were -3% and 96% (active), respectively. Further, the inhibition in test [2] was -1%; in test [3], 1%. The outcome in test [5], in test [6], in test [7] and in test [8] was inactive.
In the case of `O=C(/C=C/c1ccc(Cl)c(Cl)c1)NCCCCCN1CCC(NC(=O)c2ccc([N+](=O)[O-])cc2)CC1`, the growth inhibition is 6% in test [1] and 100% (active) in test [4]. Further, the inhibition in test [2] was 36%; in test [3] it was -2%. Further, the result in test [5], in test [6], in test [7] and in test [8] was inactive.
Take `CN1CCN(c2ccnc3ccc(NC(=O)Nc4ccc5c(c4)CCCC5=O)cc23)CC1`: the growth inhibition in test [1] was 90% (active); in test [4], 101% (active). For the same compound, the inhibition in test [2] is 8%; in test [3], 4%. Also, the result in test [5], in test [6], in test [7] and in test [8] was inactive.
For `O=C(Nc1ccc(CCNCCCc2ccccc2)cc1)Nc1ccc(Cl)c(Cl)c1`, the values for the growth inhibition in test [1] and in test [4] were 99% (active) and 100% (active), respectively. In addition, the inhibition in test [2] is 33%; in test [3], -1%. Besides, the result in test [5], in test [6], in test [7] and in test [8] was inactive.
For the compound `CCn1cc(-c2nc(-c3cc(OC)cc(OC)c3)no2)c(=O)c2ccccc21`, the figures for the growth inhibition in test [1] and in test [4] were 77% (active) and 89% (active), respectively. Besides, the inhibition in test [2] is -7%; in test [3], 0%. Further, the result in test [5], in test [6], in test [7] and in test [8] was inactive.
For `O=C(NC1CC1)c1cnc(N2CCC(Cc3ccccc3)CC2)c(Cl)c1`, the growth inhibition in test [1] and in test [4] was 96% (active) in each case. Also, the results for the inhibition in test [2] and in test [3] were 10% and -2%, respectively. Also, the result in test [5], in test [6], in test [7] and in test [8] was inactive.
In the case of `CN(CCCCCNC(=O)/C=C/c1ccc(Cl)c(Cl)c1)CCc1c[nH]c2ccccc12`, the growth inhibition in test [1] was 18%; in test [4], 91% (active). In addition, the inhibition was 40% in test [2] and 2% in test [3]. The outcome in test [5], in test [6], in test [7] and in test [8] was inactive.
On to `COc1cc(NC(=O)c2sc(-c3ccc(Cl)cc3)cc2NC(=O)c2ccncc2)ccc1OCCN1CCCC1`, for which the growth inhibition in test [1] and in test [4] was 100% (active) each time. The results for the inhibition in test [2] and in test [3] were 100% (active) and 3%, respectively. Also, the result in test [5], in test [6], in test [7] and in test [8] was inactive.
Consider `C=CCN(c1nc(NC)nc(NCc2c(OC)cccc2OC)n1)C1CCCC1`, for which the growth inhibition in test [1] was 70% (active); in test [4] it was 85% (active). Besides, the inhibition in test [2] was 18%; in test [3], -3%. Besides, the result in test [5], in test [6], in test [7] and in test [8] was inactive.
`O=S(=O)(NCCN1CCCC1)c1ccc(-c2cccc(CNC3Cc4ccccc4C3)c2)cc1F`: the growth inhibition in test [1] was 62% (active); in test [4], 98% (active). Besides, the inhibition in test [2] is 41%; in test [3], -1%. The result in test [5], in test [6], in test [7] and in test [8] was inactive.
For `Cc1nc2nc(N)nc(N)c2c(C)c1Cc1ccc(C(N)=O)cc1`, the results for the growth inhibition in test [1] and in test [4] were -3% and 97% (active), respectively. Also, the inhibition was 55% (active) in test [2] and 3% in test [3]. The result in test [5], in test [6], in test [7] and in test [8] was inactive.
Turning to `CCn1cc2c3c(cc(C(=O)N[C@@H](Cc4ccccc4)[C@H](O)CNC4CCOCC4)cc31)N(C)S(=O)(=O)CC2`, the growth inhibition in test [1] and in test [4] was 98% (active) each time. Besides, the values for the inhibition in test [2] and in test [3] were -10% and 0%, respectively. In addition, the result in test [5], in test [6], in test [7] and in test [8] was inactive.
Turning to `Cc1nc2ccc(/C=C/C(=O)NC3CCC(CCN4CCc5ccc(C#N)cc5CC4)CC3)cc2[nH]1` (stereo not given), the growth inhibition in test [1] is 21%; in test [4], 88% (active). Besides, the inhibition in test [2] was 7%; in test [3] it was -2%. Further, the outcome in test [5], in test [6], in test [7] and in test [8] was inactive.
